Holding throughout (assay): DAPPL (digital affinity profiling via proximity ligation, sequencing); 10 mM Tris-HCl pH 7.5, 50 mM NaCl, 1 mM DTT, 4% glycerol, room temperature, 30 min; GST-TFs on glutathione beads, 16-mer random dsDNA library, 0.1% formaldehyde crosslink after washing; high values mean tight binding
Holding throughout (conditions): protein: recombinant; tags: N-terminal GST; dsDNA, one strand shown

One assay concerns the target T1, ERF (Homo sapiens, UniProt P50548 1-548).
T1 sequence: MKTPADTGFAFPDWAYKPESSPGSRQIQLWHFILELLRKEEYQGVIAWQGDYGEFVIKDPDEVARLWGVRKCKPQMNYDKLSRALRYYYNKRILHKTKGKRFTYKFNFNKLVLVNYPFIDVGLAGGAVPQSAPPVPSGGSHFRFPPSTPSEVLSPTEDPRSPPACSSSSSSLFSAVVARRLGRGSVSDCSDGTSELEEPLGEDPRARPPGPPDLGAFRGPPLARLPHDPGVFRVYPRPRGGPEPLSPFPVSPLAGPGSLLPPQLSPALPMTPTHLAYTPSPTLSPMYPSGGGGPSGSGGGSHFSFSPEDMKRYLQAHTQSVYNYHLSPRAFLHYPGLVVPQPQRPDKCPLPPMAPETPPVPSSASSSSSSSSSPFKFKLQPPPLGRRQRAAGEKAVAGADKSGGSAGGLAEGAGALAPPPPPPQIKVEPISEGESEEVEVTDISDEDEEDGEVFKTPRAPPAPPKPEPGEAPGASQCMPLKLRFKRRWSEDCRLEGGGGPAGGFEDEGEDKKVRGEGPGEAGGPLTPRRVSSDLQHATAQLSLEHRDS
A digest of the protocol: (§1)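 Yeast served to express human transcription factors as GST fusions, which were then captured on glutathione beads and labelled with DNA barcodes. Pooled with a tag-only sample, they were incubated with 200 nmole of a 16-mer random double-stranded DNA library for 30 min at room temperature in Tris/NaCl/DTT/glycerol buffer, washed, crosslinked with 0.1% formaldehyde, ligated by proximity, amplified by PCR and sequenced. Dividing each hexamer's read frequency for a factor by its frequency for the tag-only sample gives the binding signal.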

The target in another assay is T2, ETV3L (Homo sapiens, UniProt Q6ZN32 1-361).
T2 sequence: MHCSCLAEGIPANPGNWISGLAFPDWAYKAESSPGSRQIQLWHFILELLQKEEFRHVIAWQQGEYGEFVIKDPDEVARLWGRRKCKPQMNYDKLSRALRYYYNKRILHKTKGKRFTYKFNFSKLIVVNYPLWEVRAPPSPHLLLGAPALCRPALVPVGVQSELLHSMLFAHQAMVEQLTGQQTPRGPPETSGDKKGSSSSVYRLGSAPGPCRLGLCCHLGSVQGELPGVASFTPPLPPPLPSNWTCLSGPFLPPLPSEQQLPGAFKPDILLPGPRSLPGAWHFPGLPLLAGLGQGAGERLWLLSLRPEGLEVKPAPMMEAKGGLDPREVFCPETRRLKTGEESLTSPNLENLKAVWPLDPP
In short, it runs like this: as §1

The target in the next assay is T3, ETS2 (Homo sapiens, UniProt P15036 1-469).
T3 sequence: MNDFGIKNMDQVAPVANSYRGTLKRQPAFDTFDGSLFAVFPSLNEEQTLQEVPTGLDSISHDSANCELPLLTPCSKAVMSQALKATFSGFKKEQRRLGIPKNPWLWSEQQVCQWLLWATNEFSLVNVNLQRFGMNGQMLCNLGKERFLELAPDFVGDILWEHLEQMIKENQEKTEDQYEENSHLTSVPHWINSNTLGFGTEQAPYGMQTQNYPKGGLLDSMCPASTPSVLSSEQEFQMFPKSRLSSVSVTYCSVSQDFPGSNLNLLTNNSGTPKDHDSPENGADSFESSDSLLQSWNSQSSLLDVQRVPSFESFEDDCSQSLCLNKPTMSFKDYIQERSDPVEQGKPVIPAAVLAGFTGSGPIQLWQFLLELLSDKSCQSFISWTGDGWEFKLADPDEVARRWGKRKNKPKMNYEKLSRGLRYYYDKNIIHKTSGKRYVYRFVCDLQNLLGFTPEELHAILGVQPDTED
In short, it runs like this: as §1

The next assay deals with T4, SPDEF (Homo sapiens, UniProt O95238 1-335).
T4 sequence: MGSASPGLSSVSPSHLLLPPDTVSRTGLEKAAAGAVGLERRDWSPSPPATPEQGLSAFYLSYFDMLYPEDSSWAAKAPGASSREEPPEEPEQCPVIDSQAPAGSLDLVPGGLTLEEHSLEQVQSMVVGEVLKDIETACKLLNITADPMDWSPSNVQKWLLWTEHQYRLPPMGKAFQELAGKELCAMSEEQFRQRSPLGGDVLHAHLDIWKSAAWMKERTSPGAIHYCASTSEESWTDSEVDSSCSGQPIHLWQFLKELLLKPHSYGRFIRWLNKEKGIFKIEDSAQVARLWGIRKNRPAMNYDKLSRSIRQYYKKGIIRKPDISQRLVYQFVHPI
A digest of the protocol:
as §1

Another assay has as its target T5, ETV7 (Homo sapiens, UniProt Q9Y603 1-341).
T5 sequence: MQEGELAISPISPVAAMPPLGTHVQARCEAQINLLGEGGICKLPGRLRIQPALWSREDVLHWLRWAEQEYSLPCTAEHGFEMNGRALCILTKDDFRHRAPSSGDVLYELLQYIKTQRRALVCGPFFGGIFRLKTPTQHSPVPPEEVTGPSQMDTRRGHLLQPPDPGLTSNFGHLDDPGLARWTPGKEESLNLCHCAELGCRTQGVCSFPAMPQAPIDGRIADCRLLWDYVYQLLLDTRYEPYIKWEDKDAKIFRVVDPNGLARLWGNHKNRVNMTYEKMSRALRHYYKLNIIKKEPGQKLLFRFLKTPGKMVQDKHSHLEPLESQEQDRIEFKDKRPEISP
In short, it runs like this: as §1

Another assay deals with T6, ELF5 (Homo sapiens, UniProt Q9UKW6-2 1-255).
T6 sequence: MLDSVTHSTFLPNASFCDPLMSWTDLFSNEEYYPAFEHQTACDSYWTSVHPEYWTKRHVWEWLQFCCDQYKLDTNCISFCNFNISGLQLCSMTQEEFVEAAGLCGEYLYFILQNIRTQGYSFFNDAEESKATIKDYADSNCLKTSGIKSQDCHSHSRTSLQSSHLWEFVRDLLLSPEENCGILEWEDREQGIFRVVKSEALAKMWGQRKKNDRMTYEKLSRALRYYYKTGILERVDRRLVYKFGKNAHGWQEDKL
A digest of the protocol:
as §1

In another assay the target is T7, ETV3 (Homo sapiens, UniProt P41162-2 1-143).
T7 sequence: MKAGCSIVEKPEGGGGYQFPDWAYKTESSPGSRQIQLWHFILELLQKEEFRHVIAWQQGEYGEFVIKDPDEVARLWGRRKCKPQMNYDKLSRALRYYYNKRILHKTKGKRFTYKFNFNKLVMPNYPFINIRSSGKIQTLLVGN
In short, it runs like this: as §1

The next assay has as its target ETV6 (Homo sapiens, UniProt P41212 1-452). In short, it runs like this: as §1

Chain of ETV6 (P41212 whole entry): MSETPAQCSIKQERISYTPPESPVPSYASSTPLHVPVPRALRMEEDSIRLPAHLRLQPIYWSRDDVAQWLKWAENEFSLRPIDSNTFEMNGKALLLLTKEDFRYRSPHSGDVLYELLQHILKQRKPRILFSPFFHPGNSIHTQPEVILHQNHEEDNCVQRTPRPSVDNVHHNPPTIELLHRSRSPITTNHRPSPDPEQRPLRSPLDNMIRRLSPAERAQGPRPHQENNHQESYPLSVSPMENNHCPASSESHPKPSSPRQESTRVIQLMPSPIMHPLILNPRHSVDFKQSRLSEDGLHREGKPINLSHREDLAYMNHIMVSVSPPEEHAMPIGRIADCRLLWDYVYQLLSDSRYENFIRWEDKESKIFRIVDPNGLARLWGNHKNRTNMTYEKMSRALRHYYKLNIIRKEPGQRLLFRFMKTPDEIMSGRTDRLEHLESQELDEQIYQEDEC

With CAAGTA, the binding signal with ERF was 1.14 fold enrichment (6-mer frequency, TF over GST control); with ETV3L, 1.09 fold enrichment (6-mer frequency, TF over GST control); in the assay with ETS2, 1.05 fold enrichment (6-mer frequency, TF over GST control); in the assay with SPDEF, 1.08 fold enrichment (6-mer frequency, TF over GST control); with ETV7, 1.11 fold enrichment (6-mer frequency, TF over GST control); in the assay with ELF5, 1.06 fold enrichment (6-mer frequency, TF over GST control). The binding signal was 1.11 fold enrichment (6-mer frequency, TF over GST control) with ETV3 and 1.14 fold enrichment (6-mer frequency, TF over GST control) with ETV6.

Consider TAAATC, for which the binding signal with ERF was 1.24 fold enrichment (6-mer frequency, TF over GST control); in the assay with ETV3L, 1.29 fold enrichment (6-mer frequency, TF over GST control); with ETS2 it was 1.33 fold enrichment (6-mer frequency, TF over GST control); with SPDEF, 1.33 fold enrichment (6-mer frequency, TF over GST control); with ETV7 it was 1.22 fold enrichment (6-mer frequency, TF over GST control); with ELF5 it was 1.15 fold enrichment (6-mer frequency, TF over GST control). Moreover, the binding signal in the assay with ETV3 is 1.18 fold enrichment (6-mer frequency, TF over GST control); in the assay with ETV6, 1.29 fold enrichment (6-mer frequency, TF over GST control).

Regarding ATCCGA, the binding signal is 1.22 fold enrichment (6-mer frequency, TF over GST control) with ERF; 1.24 fold enrichment (6-mer frequency, TF over GST control) in the assay with ETV3L; 1.08 fold enrichment (6-mer frequency, TF over GST control) with ETS2; 1.26 fold enrichment (6-mer frequency, TF over GST control) with SPDEF; 1.15 fold enrichment (6-mer frequency, TF over GST control) with ETV7; 1.25 fold enrichment (6-mer frequency, TF over GST control) with ELF5. Besides, the binding signal was 1.11 fold enrichment (6-mer frequency, TF over GST control) in the assay with ETV3 and 1.24 fold enrichment (6-mer frequency, TF over GST control) with ETV6.

Regarding GTTTGA, the binding signal in the assay with ERF was 1.23 fold enrichment (6-mer frequency, TF over GST control); with ETV3L, 1.11 fold enrichment (6-mer frequency, TF over GST control); in the assay with ETS2, 1.26 fold enrichment (6-mer frequency, TF over GST control); in the assay with SPDEF it was 1.11 fold enrichment (6-mer frequency, TF over GST control); with ETV7 it was 1.24 fold enrichment (6-mer frequency, TF over GST control); with ELF5, 1.17 fold enrichment (6-mer frequency, TF over GST control). Further, the binding signal with ETV3 is 1.24 fold enrichment (6-mer frequency, TF over GST control); with ETV6, 1.28 fold enrichment (6-mer frequency, TF over GST control).

As to CTTGAC, the binding signal was 1.16 fold enrichment (6-mer frequency, TF over GST control) with ERF; 1.17 fold enrichment (6-mer frequency, TF over GST control) with ETV3L; 1.12 fold enrichment (6-mer frequency, TF over GST control) with ETS2; 1.13 fold enrichment (6-mer frequency, TF over GST control) in the assay with SPDEF; 1.2 fold enrichment (6-mer frequency, TF over GST control) with ETV7; 1.21 fold enrichment (6-mer frequency, TF over GST control) with ELF5. For the same sequence, the binding signal with ETV3 was 1.22 fold enrichment (6-mer frequency, TF over GST control); with ETV6 it was 1.23 fold enrichment (6-mer frequency, TF over GST control).

Take GATGGT: the binding signal in the assay with ERF was 1.22 fold enrichment (6-mer frequency, TF over GST control); with ETV3L, 1.19 fold enrichment (6-mer frequency, TF over GST control); with ETS2, 1.13 fold enrichment (6-mer frequency, TF over GST control); in the assay with SPDEF, 1.04 fold enrichment (6-mer frequency, TF over GST control); in the assay with ETV7, 1.06 fold enrichment (6-mer frequency, TF over GST control); with ELF5, 1.08 fold enrichment (6-mer frequency, TF over GST control). Further, the binding signal in the assay with ETV3 was 1.12 fold enrichment (6-mer frequency, TF over GST control); with ETV6 it was 1.1 fold enrichment (6-mer frequency, TF over GST control).

Take ATCTCA: the binding signal was 1.07 fold enrichment (6-mer frequency, TF over GST control) in the assay with ERF; 1.13 fold enrichment (6-mer frequency, TF over GST control) with ETV3L; 1.14 fold enrichment (6-mer frequency, TF over GST control) with ETS2; 1.07 fold enrichment (6-mer frequency, TF over GST control) with SPDEF; 1.15 fold enrichment (6-mer frequency, TF over GST control) in the assay with ETV7; 1.09 fold enrichment (6-mer frequency, TF over GST control) with ELF5. The binding signal in the assay with ETV3 is 1.13 fold enrichment (6-mer frequency, TF over GST control); with ETV6, 1.11 fold enrichment (6-mer frequency, TF over GST control).
